Unmarked numbers belong to inactive results. Records with an inconclusive call do not appear. Calls of active or inactive are those of the source. Unless noted, calls come from the whole dose curve.

A short description of test [1]: Nuclear factor erythroid 2-related factor 2/antioxidant responsive element (Nrf2/ARE) small molecule agonists: qHTS cell viability counter screen in human keratinocytes (AID 1919968; active = well fitted curve in the direction sought with a large enough effect in the repeat runs; an effect the other way counts as inactive or inconclusive; note: nearly all actives have a fitted effect of over 55% in size). The essentials: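 After a 5 h attachment period, ARE-reporter keratinocytes were dosed with compounds in DMSO and then cultured 23 h at 37 C. Cell viability came from CellTiter-Fluor signal read after a further 1 h.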
On the technique in general: qHTS replaces the single test concentration by a dilution series.

Test [2] is described as follows: Nuclear factor erythroid 2-related factor 2/antioxidant responsive element (Nrf2/ARE) small molecule agonists: luciferase reporter gene qHTS assay in human keratinocytes (AID 1919969). Note: nearly all actives have a fitted effect of over 35% in size. A general note: In a reporter assay the amount or activity of a reporter protein is the signal.
The target of test [3] is Gonadotropin-releasing hormone receptor (Homo sapiens) (UniProt P30968). Nature of the test: Human gonadotropin-releasing hormone receptor (GnRHR) small molecule agonists, calcium flux assay in GnRHR-HEK293 cells (AID 1920063). Note: nearly all actives have a fitted effect of over 35% in size. The essentials: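 We seeded human GnRHR-expressing HEK293 cells for 18 hours, loaded them with calcium dye for an hour at 37 C, added test compounds, and recorded fluorescence intensity kinetically for three minutes.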
(A change in cytosolic calcium serves as a functional read-out for many receptors and channels.)

In test [4] the target is KiSS-1 receptor (Homo sapiens) (UniProt Q969F8). Nature of the test: Human kisspeptin (KISS1R) small molecule agonists, calcium flux assay in KISS1R-HEK293 cells (AID 1920064; active = well fitted curve in the direction sought with a large enough effect in the repeat runs; an effect the other way counts as inactive or inconclusive). The procedure, abridged:
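Kinetic calcium assay, 1 s sampling over 3 min at Ex/Em 480/540, in HEK293 cells engineered with human KISS1R; compounds delivered in DMSO after 1 h dye loading.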

A short description of test [5]: G protein-coupled receptor (GPCR) small molecule agonists, calcium flux assay: HEK293 wild type cell line counter screen (AID 1920065). The procedure, abridged:
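Calcium-sensitive dye, loaded 1 h at 37 C into cells cultured 18 h, reports compound-evoked calcium release as fluorescence (Ex/Em 480/540), measured over 3 min. Agonist mode; 15-point titrations, triplicate.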

Test [6] can be described thus: p53 small molecule agonists, cell-based qHTS assay with human liver microsomes: qHTS cell viability counter screen (AID 1963579). Note: nearly all actives have a fitted effect of over 45% in size. The essentials:
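Viability of p53RE-bla cells is measured as CellTiter-Glo luminescence following a 16 h, 37 C incubation with compound, liver microsomes from human donors and NADPH.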

A short description of test [7]: p53 small molecule agonists, cell-based qHTS assay with rat liver microsomes: qHTS cell viability counter screen (AID 1963580). Note: nearly all actives have a fitted effect of over 45% in size. The essentials: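 p53RE-bla HCT-116 cells were exposed 16 h at 37 C to compounds with rat liver microsomes (0.5 mg/mL) and NADPH (0.5 mg/mL). Viability was measured in the same wells as ATP content by CellTiter-Glo luminescence.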
Test [8] is described as follows: p53 small molecule agonists, cell-based qHTS assay: qHTS cell viability counter screen (AID 1963581). Note: nearly all actives have a fitted effect of over 45% in size. The procedure, abridged:
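Following 5 h attachment, HCT-116 p53RE-bla cells took up compound for 16 h at 37 C; the reporter was read with B/G FRET substrate (2 h RT), and viability then via CellTiter-Glo ATP luminescence.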

The target of test [9] is 5-hydroxytryptamine receptor 2A (Homo sapiens) (UniProt P28223). The test is described as follows: 5-hydroxytryptamine receptor 2A (HTR2A) small molecule antagonists, cell-based qHTS assay (AID 1963586). Note: nearly all actives have a fitted effect of over 45% in size. Note: potency is the fitted concentration of half-maximal effect. The essentials: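 Antagonist-mode intracellular calcium assay: DOI (4 nM) added after 5 min compound pre-incubation at room temperature to dye-loaded HTR2A-CHO cells. Fluorescence followed for 3 min, sampled every second.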

Test [10] shares this target. Nature of the test: 5-hydroxytryptamine receptor 2A (HTR2A) small molecule agonists, cell-based qHTS assay (AID 1963587). Note: nearly all actives have a fitted effect of over 30% in size. The procedure, abridged:
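CHO cells stably expressing human HTR2A, plated 18 h, loaded with calcium dye 1 h at 37 C. Agonist mode: compounds added and intracellular calcium fluorescence recorded kinetically for 2 min at 1 sec intervals.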

Test [11] has as its target Muscarinic acetylcholine receptor M1 (Homo sapiens) (UniProt P11229). Nature of the test: Cholinergic receptor muscarinic 1 (CHRM1) small molecule antagonists, cell-based qHTS assay (AID 1963588). Note: nearly all actives have a fitted effect of over 40% in size. The procedure, abridged: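 CHRM1-CHO calcium-flux assay, antagonist mode. Cells were seeded 18 h, dye-loaded 1 h at 37 C and given compound for 5 min at RT, then acetylcholine was added at 50nM. FDSS fluorescence was read 3 min; 15 concentrations, three runs.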

Test [12] shares this target. The test is described as follows: Cholinergic receptor muscarinic 1 (CHRM1) small molecule agonists, cell-based qHTS assay (AID 1963589). Note: nearly all actives have a fitted effect of over 35% in size. The essentials:
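Measures agonist-induced intracellular calcium rise. Stable human CHRM1 CHO line, 1 h dye load at 37 C, compounds from DMSO, kinetic fluorescence read.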

Test [13] in a line: cAMP Responsive Elements (CRE) small molecule agonists, cell-based qHTS assay (AID 1963590). The essentials: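 A CRE-responsive beta-lactamase reporter in HEK 293T cells was used. Treatment ran 3 h at 37 C; detection used LiveBLAzer B/G FRET substrate for 2 h at room temperature.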
The nature of test [14]: cAMP Responsive Elements (CRE) small molecule antagonists, cell-based qHTS assay (AID 1963591; active = well fitted inhibition curve with a large enough effect in the signal ratio in the repeat runs, not every such curve was filed as active; the % refers to the signal ratio). The procedure, abridged:
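HEK293T cells carrying a CRE-driven beta-lactamase reporter receive compound and NKH477 (0.25 uM final) for 3 h. Fluorescence from LiveBLAzer B/G FRET substrate is read after 2 h at room temperature.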

Test [15] concerns the target Beta-2 adrenergic receptor (Homo sapiens) (UniProt P07550). The test is described as follows: Adrenergic beta2 receptor (ADRB2) small molecule agonists, cell-based qHTS assay (AID 1963593).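 Note: CHO cells stably overexpressing human ADRB2.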 The essentials:
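CHO cells stably over-expressing ADRB2 were plated overnight at 37C, then dosed with compounds plus a stimulation mix containing 100uM IBMX and 25uM Ro-20-1724 for 0.5hr at room temperature. cAMP was measured by HTRF competition, 1hr.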

Test [16] deals with D(2) dopamine receptor (Homo sapiens) (UniProt P14416). Nature of the test: Dopamine D2 receptor (DRD2) small molecule agonists, cell-based qHTS assay (AID 1963594). Note: nearly all actives have a fitted effect of over 35% in size. The procedure, abridged:
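HEK293 cells stably expressing human DRD2, pre-treated with PDE inhibitor Ro20-1724 (0.1 mM final) and compound 10 min at room temperature, then stimulated with NKH477 (200nM […]) for 30 min. cAMP read by HTRF (665/620 nm).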

Test [17] shares this target. Nature of the test: Dopamine D2 receptor (DRD2) small molecule antagonists, cell-based qHTS assay (AID 1963595; active = well fitted inhibition curve with a large enough effect in the signal ratio in the repeat runs, with a control signal flat; the % refers to the signal ratio). The procedure, abridged: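 DRD2-HEK293; 0.1 mM Ro20-1724; cpd 10 min RT; NKH477 200 nM + quinpirole 12 nM, 30 min RT; HTRF cAMP (cAMP-d2/anti-cAMP cryptate), 665/620 nm ratio after 1 h.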
The target of test [18] is Beta-2 adrenergic receptor (Homo sapiens) (UniProt P07550). Nature of the test: Adrenergic beta2 receptor (ADRB2) small molecule antagonists, cell-based qHTS assay (AID 1963592). Note: series mostly up to about 92 µM; nearly all actives have a fitted effect of over 50% in size. The essentials:
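Cells (CHO, stable ADRB2 overexpression) incubated 18-20hr at 37C; compounds added from DMSO; agonist mix (1nM isoproterenol, 100uM IBMX, 25uM Ro-20-1724) added; 0.5hr RT; d2-cAMP and anti-cAMP-cryptate added; 1hr RT; 665/615 nm read.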
% is set by controls: 0 for no effect and ±100 for the full control effect.

Sequence of Muscarinic acetylcholine receptor M1 (Homo sapiens) (P11229 whole entry, looked up): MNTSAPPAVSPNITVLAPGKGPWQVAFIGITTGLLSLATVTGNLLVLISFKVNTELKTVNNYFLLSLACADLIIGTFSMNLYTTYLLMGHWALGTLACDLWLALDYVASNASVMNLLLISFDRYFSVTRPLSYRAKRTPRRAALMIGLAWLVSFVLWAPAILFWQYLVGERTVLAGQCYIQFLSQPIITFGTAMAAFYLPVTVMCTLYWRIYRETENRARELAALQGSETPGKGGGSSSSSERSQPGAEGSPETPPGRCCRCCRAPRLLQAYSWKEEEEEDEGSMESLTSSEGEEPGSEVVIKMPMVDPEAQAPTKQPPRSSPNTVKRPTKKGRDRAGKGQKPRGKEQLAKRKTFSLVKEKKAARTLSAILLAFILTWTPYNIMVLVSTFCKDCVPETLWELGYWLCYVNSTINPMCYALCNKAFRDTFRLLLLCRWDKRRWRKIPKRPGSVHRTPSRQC
Sequence of Beta-2 adrenergic receptor (Homo sapiens) (P07550 whole entry, looked up): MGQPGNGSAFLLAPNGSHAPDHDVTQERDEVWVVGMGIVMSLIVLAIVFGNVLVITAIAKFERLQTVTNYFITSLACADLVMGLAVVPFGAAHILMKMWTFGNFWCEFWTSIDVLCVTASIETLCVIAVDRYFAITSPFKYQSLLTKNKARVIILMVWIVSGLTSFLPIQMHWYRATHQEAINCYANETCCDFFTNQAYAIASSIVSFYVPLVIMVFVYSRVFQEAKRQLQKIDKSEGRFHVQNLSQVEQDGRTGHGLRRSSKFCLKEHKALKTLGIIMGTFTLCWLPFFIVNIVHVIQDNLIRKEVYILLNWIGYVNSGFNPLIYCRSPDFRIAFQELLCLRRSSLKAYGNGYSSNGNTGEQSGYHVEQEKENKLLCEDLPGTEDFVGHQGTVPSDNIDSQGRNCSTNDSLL
Sequence of 5-hydroxytryptamine receptor 2A (Homo sapiens) (P28223 whole entry, looked up): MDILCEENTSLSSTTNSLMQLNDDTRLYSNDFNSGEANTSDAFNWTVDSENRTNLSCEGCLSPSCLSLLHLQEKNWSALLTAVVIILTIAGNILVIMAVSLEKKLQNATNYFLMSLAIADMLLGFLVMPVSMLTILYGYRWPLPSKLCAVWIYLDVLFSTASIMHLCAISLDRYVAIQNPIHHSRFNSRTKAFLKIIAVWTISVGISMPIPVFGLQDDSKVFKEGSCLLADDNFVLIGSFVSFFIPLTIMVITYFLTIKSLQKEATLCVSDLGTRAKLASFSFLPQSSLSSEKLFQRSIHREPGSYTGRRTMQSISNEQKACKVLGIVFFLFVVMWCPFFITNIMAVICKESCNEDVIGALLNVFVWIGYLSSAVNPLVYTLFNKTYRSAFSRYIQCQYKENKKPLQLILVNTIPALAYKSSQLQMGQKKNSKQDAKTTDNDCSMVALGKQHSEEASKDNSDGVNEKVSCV
Sequence of Gonadotropin-releasing hormone receptor (Homo sapiens) (P30968 whole entry, looked up): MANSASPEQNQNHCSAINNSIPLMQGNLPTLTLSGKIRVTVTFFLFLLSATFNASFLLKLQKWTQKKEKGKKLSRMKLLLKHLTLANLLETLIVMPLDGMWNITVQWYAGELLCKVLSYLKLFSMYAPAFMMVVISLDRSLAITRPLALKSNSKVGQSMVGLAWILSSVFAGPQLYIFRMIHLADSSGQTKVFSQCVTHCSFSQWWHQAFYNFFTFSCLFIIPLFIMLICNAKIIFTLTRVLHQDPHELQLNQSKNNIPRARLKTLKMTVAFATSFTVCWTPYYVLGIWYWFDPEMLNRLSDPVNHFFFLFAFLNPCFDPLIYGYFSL
Sequence of D(2) dopamine receptor (Homo sapiens) (P14416 whole entry, looked up): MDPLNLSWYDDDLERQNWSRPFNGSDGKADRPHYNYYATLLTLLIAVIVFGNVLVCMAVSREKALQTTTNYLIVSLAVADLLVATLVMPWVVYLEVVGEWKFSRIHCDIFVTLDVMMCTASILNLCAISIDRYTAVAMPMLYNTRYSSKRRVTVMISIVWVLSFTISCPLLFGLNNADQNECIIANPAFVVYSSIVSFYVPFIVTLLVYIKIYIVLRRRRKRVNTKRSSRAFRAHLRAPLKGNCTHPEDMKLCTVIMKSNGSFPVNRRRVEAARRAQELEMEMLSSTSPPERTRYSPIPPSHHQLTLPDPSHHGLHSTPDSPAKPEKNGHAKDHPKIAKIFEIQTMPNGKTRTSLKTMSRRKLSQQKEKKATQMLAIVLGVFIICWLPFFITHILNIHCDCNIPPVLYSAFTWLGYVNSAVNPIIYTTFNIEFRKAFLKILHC
Sequence of KiSS-1 receptor (Homo sapiens) (Q969F8 whole entry, looked up): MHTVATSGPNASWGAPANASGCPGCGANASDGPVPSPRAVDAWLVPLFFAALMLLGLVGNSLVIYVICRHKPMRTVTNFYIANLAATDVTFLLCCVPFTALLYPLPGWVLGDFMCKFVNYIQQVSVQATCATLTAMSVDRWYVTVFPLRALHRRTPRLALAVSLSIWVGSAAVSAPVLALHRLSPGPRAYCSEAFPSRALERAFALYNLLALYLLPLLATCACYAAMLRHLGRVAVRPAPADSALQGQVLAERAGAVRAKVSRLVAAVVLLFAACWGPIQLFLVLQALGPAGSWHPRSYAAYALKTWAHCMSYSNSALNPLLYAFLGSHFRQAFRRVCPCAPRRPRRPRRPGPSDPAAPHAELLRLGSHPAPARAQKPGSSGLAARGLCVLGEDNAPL

Take `CC(=O)c1ccc([N+](=O)[O-])cc1`: the Potency entry in test [1], in test [2], in [3], in test [4], in test [5] and in [6] was “inactive” throughout. In addition, the Potency result in [7], in test [8], in test [9], in test [10], in test [11] and in test [12] was “inactive” in each case. In addition, the Potency result in [13], in test [14], in test [15], in [16] and in [17] was “inactive” each time.
As to `NC(CCC(=O)O)C(=O)O` (centres undefined), the Potency entry in test [1], in [2], in test [3], in test [4], in test [5] and in test [6] was “inactive” in each case. For the same compound, the Potency result in test [7], in [8], in [9], in test [10], in test [11] and in test [12] was “inactive” in each case. Besides, the Potency result in test [13], in test [14], in test [16] and in [17] was “inactive” in each case.
In the case of `CN(C)C(C)(C)CO`, the Potency result in test [1], in test [2], in test [3], in [4], in test [5] and in [6] was “inactive” in each case. The Potency entry in test [7], in [8], in test [9], in [10], in [11] and in test [12] was “inactive” throughout. The Potency entry in [13], in [18], in test [15], in test [16] and in test [17] was “inactive” in each case.
For the compound `COC(=O)CCS`, the Potency result in test [1], in test [2], in [3], in test [4], in [5] and in test [6] was “inactive” in each case. The Potency entry in test [7], in test [8], in test [9], in test [10], in [11] and in test [12] was “inactive” throughout. Further, the Potency entry in test [13], in [14], in test [16] and in test [17] was “inactive” in each case.
`CC(CSC(=O)c1ccccc1)C(=O)N1C[C@@H](Sc2ccccc2)C[C@H]1C(=O)O` (some centres undefined): the activity change, negative = cytotoxicity in test [1] is -6.69% [at 19 µM]; in test [6], -12.9% [at 13.5 µM]; in [7], -5.44% [at 13.5 µM]; in test [8], 14.1% [at 13.5 µM]. Also, in test [2], the activity, positive = activation was -3.94% [at 19 µM]. In addition, the activity change in [3] is -1.85% [at 11.8 µM, stronger effect = higher value]. Moreover, the activation in test [4] is -0.676% [at 15.8 µM]; in test [5], 0.566% [at 11.8 µM]; in test [10] it was -7.52% [at 15.9 µM]; in test [12], -0.159% [at 15.8 µM]; in test [13], -1.82% [at 19 µM]. The activity, negative = inhibition in [9] was 20.9% [at 12.7 µM]; in test [11], 17.6% [at 12.6 µM]. For the same compound, in [18], the activity change, negative = inhibition was 10.2% [at 19 µM].
Take `CCCCCCCCCCCCCBr`: the Potency entry in test [1], in [2], in test [3], in test [4], in [5] and in test [6] was “inactive” throughout. Besides, the Potency entry in test [7], in test [8], in [9], in test [10], in [11] and in [12] was “inactive” throughout. For the same compound, the Potency entry in test [14], in [18], in test [15], in [16] and in test [17] was “inactive” each time.
Regarding `S=C([S-])NCCNC(=S)[S-].[Mn+2]`, the Potency entry in test [1], in [2], in [3], in test [4], in test [5] and in [6] was “inactive” each time. Moreover, the Potency result in [7], in test [8], in test [9], in test [10], in test [11] and in [12] was “inactive” in each case. Further, the Potency result in test [13], in [15] and in test [16] was “inactive” in each case.
In the case of `CN(C)CCN(C)CCO`, the Potency result in test [1], in test [2], in test [3], in [4], in test [5] and in [6] was “inactive” throughout. For the same compound, the Potency result in test [7], in [8], in [10], in [11], in [12] and in test [13] was “inactive” in each case. For the same compound, the Potency result in [18], in test [15], in test [16] and in [17] was “inactive” in each case. Moreover, in test [9], the Potency was 9.4 µM (active).

(Values after PubChem BioAssay (Tox21).)
